# Values joined by “and” are separate entries in the source; they are usually repeats but may differ in a detail not shown here. Identical values can stand only once. Results filed as inconclusive are left out. A call without a number means that no potency is given here. The source holds several records for some structures; these can differ, active in one and inactive in another. Active and inactive are the calls of the source. Unless noted, calls come from the whole dose curve; as a rule, active = well fitted curve in the direction sought with a large enough effect in the repeat runs; inconclusive = weak or mixed curves; inactive = no such curve, though single readings can be large; an effect the other way counts as inactive or inconclusive.
# What was measured:
# [1] = qHTS assay to identify small molecule antagonists of the androgen receptor (AR) signaling pathway using the MDA cell line in the presence of 0.5 nM R1881 - cell viability counter screen (AID 1259242); note: nearly all actives have a fitted effect of over 45% in size
# Method in brief: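 MDA-kb2 cells (human breast carcinoma, stably carrying MMTV-luciferase reporter) were exposed to compounds with 0.5 nM R1881 (final) for 16 hr at 37C, 0% CO2; viability then read as live-cell protease fluorescence (CellTiter-Fluor, 30 min) in the same wells.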
# [2] = biological target: Estrogen receptor (Homo sapiens) (UniProt P03372); experiment: qHTS assay to identify small molecule antagonists of the estrogen receptor alpha (ER-alpha) signaling pathway using the BG1 cell line in the presence of 0.1 nM 17-beta-estradiol (AID 1259244); note: nearly all actives have a fitted effect of over 50% in size; note: potency is the fitted concentration of half-maximal effect
# Method in brief: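 VM7Luc4E2 cells (endogenous full-length ER-alpha, stable 4xERE-luciferase) were grown 5 days in phenol red-free medium with charcoal-stripped FBS, then exposed 22 h at 37C to compounds plus 0.1 nM (final) 17beta-estradiol; ONE-Glo luminescence read-out.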
# [3] = qHTS assay to identify small molecule HDAC inhibitors (AID 1259364); note: nearly all actives have a fitted effect of over 45% in size; note: potency is the fitted concentration of half-maximal effect
# Method in brief: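 Wild-type HCT-116 cells were plated overnight, exposed to compounds for 2 h at 37 °C, then given HDAC-Glo class I/II luminogenic reagent for 30 min at room temperature before luminescence was read.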
# [4] = qHTS assay to identify small molecule HDAC inhibitors - cell viability counter screen (AID 1259365); note: series mostly up to about 92 µM; nearly all actives have a fitted effect of over 50% in size
# Method in brief: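 Wild-type HCT-116 cells were seeded at 1,500 per well, incubated overnight at 37 C, then exposed to compounds in DMSO for 2hr. Viability was read by CellTiter-Glo luminescence after 30min at room temperature.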
# [5] = qHTS assay to identify small molecule agonists of the sonic hedgehog signaling (Shh) pathway - cell viability counter screen (AID 1259366); note: nearly all actives have a fitted effect of over 50% in size
# Method in brief: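 NIH/3T3-derived 3T3 Gli1-Luc cells (stable Gli1-responsive firefly luciferase reporter) were seeded, rested 4 hr at 37 C/5% CO2, then exposed to compounds in DMSO for 24 hr; viability was read by CellTiter-Fluor fluorescence in the same wells.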
# [6] = qHTS assay to identify small molecule agonists of the sonic hedgehog signaling (Shh) pathway (AID 1259368; calls by dose curve; note: series mostly up to about 92 µM; nearly all actives have a fitted effect of over 15% in size)
# Method in brief: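 NIH/3T3-derived 3T3Gli1-Luc cells carrying a stably integrated Gli1 response element–firefly luciferase reporter were plated, left 4 hr at 37 C, then given compounds in DMSO for 24 hr. Luminescence was read 30 min after adding luciferase reagent.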
# [7] = qHTS assay to identify small molecule antagonists of the sonic hedgehog signaling (Shh) pathway (AID 1259369; calls by dose curve; note: nearly all actives have a fitted effect of over 45% in size)
# Method in brief: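 NIH/3T3-derived 3T3Gli1-Luc cells with stably integrated Gli1-Luc reporter were preincubated 4hr at 37 C, then given compounds in DMSO plus Shh conditioned medium and incubated 24hr. Firefly luciferase luminescence read after 30min reagent at room temperature.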
# [8] = biological target: Estrogen receptor beta (Homo sapiens) (UniProt Q92731); experiment: qHTS assay to identify small molecule agonists of the estrogen receptor beta (ER-beta) signaling pathway (AID 1259377; active = well fitted activation curve with a large enough effect in the signal ratio in the repeat runs, not every such curve was filed as active; the % refers to the signal ratio)
# Method in brief: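 ER-beta-UAS-bla HEK293T (GripTite) cells carrying a UAS-driven beta-lactamase reporter, in medium with 2% charcoal-stripped FBS, were exposed to compounds for 16 hr at 37C; LiveBLAzer B/G FRET substrate was then added and fluorescence read after 2 hours at room temperature.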
# [9] = biological target: Estrogen receptor beta (Homo sapiens) (UniProt Q92731); experiment: qHTS assay to identify small molecule antagonists of the estrogen receptor beta (ER-beta) signaling pathway (AID 1259378; active = well fitted inhibition curve with a large enough effect in the signal ratio in the repeat runs, not every such curve was filed as active; the % refers to the signal ratio)
# Method in brief: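 Antagonist mode: compounds added to beta-lactamase reporter HEK293T ER-beta-UAS cells stimulated with E2 (1nM final), 16 hr at 37C. LiveBLAzer B/G FRET substrate, 2 hours room temperature, fluorescence read-out.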
# [10] = qHTS assay to identify small molecule agonists of the androgen receptor (AR) signaling pathway in the presence of an antagonist - cell viability counter screen (AID 1259379); note: series mostly up to about 92 µM; nearly all actives have a fitted effect of over 25% in size
# Method in brief: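 MDA-kb2 human breast carcinoma cells (stable MMTV-luciferase, AR/GR responsive) were seeded 3,000 cells/well, pre-incubated 5 hr at 37C without CO2, then given 3.0uM nilutamide and compounds at 15 concentrations for 16 hr. Viability was read by CellTiter-Fluor fluorescence.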
# [11] = qHTS assay to identify small molecule agonists of the estrogen receptor beta (ER-beta) signaling pathway - cell viability counter screen (AID 1259380); note: nearly all actives have a fitted effect of over 30% in size; note: potency is the fitted concentration of half-maximal effect
# Method in brief: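 ER-beta-UAS-bla HEK293T cells in medium with 2% charcoal-stripped FBS were preincubated 6 hr at 37C, dosed with compound in DMSO for 16 hr, then after the bla read, CellTiter-Glo was added for 30 min at room temperature; luminescence recorded.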
# [12] = qHTS assay to identify small molecule antagonists of the estrogen receptor beta (ER-beta) signaling pathway - cell viability counter screen (AID 1259382); note: nearly all actives have a fitted effect of over 55% in size; note: potency is the fitted concentration of half-maximal effect
# Method in brief: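 ER-beta-UAS-bla HEK293T cells (2,000/well, 2% charcoal-stripped FBS) were pre-incubated 6 hr at 37C, then given compound plus 1nM final 17-beta-estradiol for 16 hr. Viability was read in the same wells by CellTiter-Glo luminescence after 30 min at room temperature.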
# [13] = qHTS assay to identify small molecule agonists or antagonists of the thyroid stimulating hormone receptor (TSHR) signaling pathway - wild type cell line counter screen (AID 1259384; calls by dose curve)
# Method in brief: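 Counter screen in untransfected Hek293: compounds (15-point titration, triplicate) plus phosphodiesterase inhibitor Ro20-1724 added after 18 h plating; 30 min RT. Intracellular cAMP via competitive d2/cryptate immunoassay, 1 h incubation.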
# [14] = biological target: Thyrotropin receptor (Homo sapiens) (UniProt P16473); experiment: qHTS assay to identify small molecule antagonists of the thyroid stimulating hormone receptor (TSHR) signaling pathway (AID 1259385; calls by dose curve; note: nearly all actives have a fitted effect of over 20% in size)
# Method in brief: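 Antagonist mode: compound-treated TSHR-expressing HEK293 cells were stimulated with 1.5 ng/mL TSH (final) in presence of Ro20-1724 for 30 min at RT. HTRF cAMP detection after 1 h; each compound tested at 15 concentrations, triplicate.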
# [15] = qHTS assay to identify small molecule agonists of the estrogen receptor alpha (ER-alpha) signaling pathway in the presence of an antagonist - cell viability counter screen (AID 1259386); note: nearly all actives have a fitted effect of over 30% in size; note: potency is the fitted concentration of half-maximal effect
# Method in brief: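 VM7Luc4E2 cells (endogenous full-length ER-alpha, 4×ERE-luciferase) were held 5 days in phenol red-free medium with 10% charcoal-stripped FBS, plated, then given 10.0nM ICI-182,780 and compounds at 15 concentrations for 22hr at 37C; viability read by CellTiter-Fluor fluorescence.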
# [16] = biological target: Estrogen receptor (Homo sapiens) (UniProt P03372); experiment: qHTS assay to identify small molecule agonists of the estrogen receptor alpha (ER-alpha) signaling pathway in the presence of an antagonist (AID 1259383; calls by dose curve; note: top concentration of the series differs between compounds; nearly all actives have a fitted effect of over 15% in size)
# Method in brief: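 VM7Luc4E2 cells (endogenous full-length ER-alpha, 4×ERE-luciferase) were precultured 5 days in phenol red-free medium with 10% charcoal-stripped FBS, given 10.0nM ICI-182,780 (final), then treated with compounds at 15 concentrations for 22hr at 37C; luminescence read with ONE-Glo.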
# [17] = qHTS assay to identify small molecule antagonists of the sonic hedgehog signaling (Shh) pathway - cell viability counter screen (AID 1259367); note: nearly all actives have a fitted effect of over 55% in size
# Method in brief: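 Using CellTiter-Fluor, viability of Gli1-Luc reporter 3T3 cells is read by fluorescence in the wells used for the Shh luciferase assay. Treatment lasts 23 hr with conditioned medium, then reagent 1 hr at 37C.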
# Chain of Estrogen receptor beta (Homo sapiens) (Q92731 whole entry, looked up): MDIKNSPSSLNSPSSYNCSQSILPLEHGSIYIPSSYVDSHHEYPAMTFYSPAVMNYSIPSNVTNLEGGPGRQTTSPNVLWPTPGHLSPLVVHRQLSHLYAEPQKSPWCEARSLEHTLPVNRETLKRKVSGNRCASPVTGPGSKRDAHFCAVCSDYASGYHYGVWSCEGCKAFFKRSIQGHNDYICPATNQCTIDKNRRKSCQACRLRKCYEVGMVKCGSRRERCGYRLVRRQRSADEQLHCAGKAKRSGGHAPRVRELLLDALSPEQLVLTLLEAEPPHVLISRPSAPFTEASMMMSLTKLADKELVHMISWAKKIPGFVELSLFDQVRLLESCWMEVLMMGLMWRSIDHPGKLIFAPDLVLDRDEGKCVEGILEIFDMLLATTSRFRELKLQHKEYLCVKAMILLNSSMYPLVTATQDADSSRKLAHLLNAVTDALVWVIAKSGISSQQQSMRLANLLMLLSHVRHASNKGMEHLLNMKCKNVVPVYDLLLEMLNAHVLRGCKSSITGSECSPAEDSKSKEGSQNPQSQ
# Chain of Thyrotropin receptor (Homo sapiens) (P16473 whole entry, looked up): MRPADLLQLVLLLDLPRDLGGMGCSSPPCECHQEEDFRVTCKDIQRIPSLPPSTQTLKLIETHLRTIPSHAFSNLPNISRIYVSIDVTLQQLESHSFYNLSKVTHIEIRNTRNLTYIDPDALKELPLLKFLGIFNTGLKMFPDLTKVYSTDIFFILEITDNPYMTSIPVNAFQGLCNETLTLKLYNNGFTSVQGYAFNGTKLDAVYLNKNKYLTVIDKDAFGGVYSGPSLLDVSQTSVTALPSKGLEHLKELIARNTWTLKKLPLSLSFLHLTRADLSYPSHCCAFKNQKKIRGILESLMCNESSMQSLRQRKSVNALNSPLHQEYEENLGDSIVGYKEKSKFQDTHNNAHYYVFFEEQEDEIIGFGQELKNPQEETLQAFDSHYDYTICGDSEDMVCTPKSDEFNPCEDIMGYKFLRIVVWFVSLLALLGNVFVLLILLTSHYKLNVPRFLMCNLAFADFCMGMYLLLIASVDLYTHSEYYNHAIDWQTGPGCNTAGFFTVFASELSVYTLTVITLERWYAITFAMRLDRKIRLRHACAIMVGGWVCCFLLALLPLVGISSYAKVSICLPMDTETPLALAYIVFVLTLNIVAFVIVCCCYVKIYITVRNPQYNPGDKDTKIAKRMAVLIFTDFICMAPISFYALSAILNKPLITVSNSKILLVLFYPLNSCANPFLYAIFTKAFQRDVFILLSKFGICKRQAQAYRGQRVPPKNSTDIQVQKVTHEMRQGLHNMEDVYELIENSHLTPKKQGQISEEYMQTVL
# Chain of Estrogen receptor (Homo sapiens) (P03372 whole entry, looked up): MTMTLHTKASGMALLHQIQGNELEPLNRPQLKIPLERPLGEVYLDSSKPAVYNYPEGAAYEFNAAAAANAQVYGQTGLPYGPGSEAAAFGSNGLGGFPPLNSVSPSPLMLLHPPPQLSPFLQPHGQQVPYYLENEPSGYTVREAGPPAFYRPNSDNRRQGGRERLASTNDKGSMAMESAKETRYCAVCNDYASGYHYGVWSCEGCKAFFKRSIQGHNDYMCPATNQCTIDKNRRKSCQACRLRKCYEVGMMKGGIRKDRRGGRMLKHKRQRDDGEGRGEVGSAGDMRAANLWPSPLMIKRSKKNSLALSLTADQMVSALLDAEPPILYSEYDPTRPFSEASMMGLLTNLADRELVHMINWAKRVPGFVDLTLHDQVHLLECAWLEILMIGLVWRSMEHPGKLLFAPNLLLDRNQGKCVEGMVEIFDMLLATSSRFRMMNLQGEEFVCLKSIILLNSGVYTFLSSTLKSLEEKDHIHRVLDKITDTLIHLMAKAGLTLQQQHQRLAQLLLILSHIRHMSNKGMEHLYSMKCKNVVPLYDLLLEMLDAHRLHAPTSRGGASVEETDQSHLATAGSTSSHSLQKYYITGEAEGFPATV
SMILES,Potency [1],Potency [2],Potency [3],outcome [4],Potency [5],Potency [6],Potency [7],Potency [8],Potency [9],Potency [10],Potency [11],Potency [12],Potency [13],Potency [14],Potency [15],Potency [16],Potency [17]
CC(C)=CCO,inactive,inactive,inactive,inactive,inactive,inactive,inactive,inactive,inactive,inactive,inactive,inactive,inactive,inactive,inactive,–,–
[Na+],inactive,inactive,inactive,inactive,inactive,inactive,inactive,–,–,inactive,inactive,inactive,–,–,inactive,inactive,–
CN(C)C,inactive,inactive,–,inactive,inactive,inactive,inactive,inactive,inactive,inactive,inactive,inactive,–,–,inactive,inactive,inactive
CCCCCCC(C)O (stereo unspecified),inactive,inactive,inactive,inactive,inactive,inactive,inactive,inactive,inactive,inactive,inactive,inactive,–,–,inactive,inactive,–
Nc1ccc(O)c(N)c1,inactive,inactive,inactive,inactive,–,inactive,inactive,inactive,inactive,–,inactive,inactive,–,–,60.7 µM (active) and 54.5 µM (active),–,–
C=C[Si](OCCOC)(OCCOC)OCCOC,inactive,inactive,–,inactive,inactive,inactive,inactive,–,–,inactive,inactive,inactive,inactive,inactive,inactive,inactive,inactive
CCCN1C=CN(C)C1,inactive,inactive,inactive,inactive,inactive,inactive,inactive,–,–,inactive,inactive,inactive,inactive,inactive,inactive,–,–
CC(=O)Nc1ccc2c(c1)Cc1cc(NC(C)=O)ccc1-2,inactive,inactive,inactive,inactive,inactive,inactive,inactive,–,–,inactive,inactive,inactive,inactive,inactive,inactive,–,inactive
Cc1ccc(C(C)(C)C)cc1,inactive,inactive,inactive,inactive,inactive,inactive,inactive,–,–,inactive,inactive,inactive,inactive,inactive,inactive,inactive,–
Cc1ccc([N+](=O)[O-])c(C)c1,inactive,6.11 µM (active) and inactive,inactive,inactive,inactive,inactive,inactive,–,–,inactive,6.11 µM (active) and inactive,8.63 µM (active) and inactive,inactive,inactive,inactive,–,inactive
c1ccc2cc3ccccc3cc2c1,inactive,inactive,–,inactive,inactive,inactive,inactive,inactive,–,inactive,inactive,inactive,inactive,inactive,inactive,–,inactive
c1ccc2c(c1)ccc1cc3c(ccc4ccccc43)cc12,inactive,inactive,12.1 µM (active) and 15.2 µM (active),inactive,inactive,inactive,inactive,–,–,inactive,inactive,inactive,inactive,–,inactive,inactive,inactive
CCCCCC=O,inactive,inactive,–,inactive,inactive,inactive,inactive,–,–,inactive,inactive,inactive,inactive,inactive,inactive,–,inactive
CCCCCC1C(=O)CCC1CC(=O)OC (stereo unspecified),inactive,inactive,inactive,inactive,inactive,inactive,inactive,–,–,inactive,inactive,inactive,inactive,inactive,inactive,–,inactive
c1ccc2ncccc2c1,inactive,inactive,–,inactive,inactive,inactive,inactive,–,–,inactive,inactive,inactive,inactive,inactive,inactive,inactive,inactive
Cc1ccc(N)c([N+](=O)[O-])c1,inactive,inactive,inactive,inactive,inactive,inactive,inactive,inactive,inactive,inactive,inactive,inactive,inactive,inactive,inactive,inactive,inactive
O=S1(=O)CCCO1,inactive,inactive,inactive,inactive,inactive,inactive,inactive,inactive,inactive,inactive,inactive,inactive,inactive,inactive,inactive,–,–
